Assay [1] can be described thus: qHTS RealTime-Glo MT Cell Viability Assay in HEK293 cells - 0 hour (AID 1224880). Note: top concentration of the series differs between compounds; nearly all actives have a fitted effect of over 45% in size. The gist of the method:
(§1)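 Kinetic, non-lysing viability readout. Seed HEK293 (600/well) with reagent, incubate 5 h at 37 C/5% CO2, pin 23 nL compound in DMSO, incubate at 37 C, read luminescence at 0, 8, 16, 24, 32, 40 h.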
In general terms: Quantitative high-throughput screening tests each substance at several concentrations.

Assay [2] is described as follows: A CellTox Green Cytotoxicity Assay to monitor cytotoxicity in HEK293 cells - 32 hour (AID 1224881). Note: nearly all actives have a fitted effect of over 40% in size. Note: potency is the fitted concentration of half-maximal effect. The gist of the method:
(§2)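 Real-time, in one plate: 600 HEK293 cells/well with dead-cell DNA dye, pinned compound after 5 h, 37 C incubation over 40 h; viable cells give no appreciable fluorescence.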

The nature of assay [3]: A CellTox Green Cytotoxicity Assay to monitor cytotoxicity in HepG2 cells - 0 hour (AID 1224882). Note: nearly all actives have a fitted effect of over 35% in size. The gist of the method: (§3)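 Cytotoxicity was tracked as dead-cell DNA fluorescence in HepG2 cells treated with test compounds at 37 C; each time-point value comes from one kinetic series spanning 0, 8, 16, 24, 32 and 40 h.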
Assay [4] can be described thus: A CellTox Green Cytotoxicity Assay to monitor cytotoxicity in HepG2 cells - 32 hour (AID 1224883). Note: nearly all actives have a fitted effect of over 50% in size. Note: potency is the fitted concentration of half-maximal effect. The essentials: as §3
Assay [5] in a line: qHTS RealTime-Glo MT Cell Viability Assay in HepG2 cells - 16 hour (AID 1224885). Note: nearly all actives have a fitted effect of over 50% in size. The essentials: (§4)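 Cell number in HepG2 cultures estimated from NanoLuc luminescence generated by metabolic reduction of a prosubstrate by living cells. The homogeneous, nonlytic format allowed repeated reads at 0, 8, 16, 24, 32 and 40 h of compound exposure.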
A short description of assay [6]: qHTS RealTime-Glo MT Cell Viability Assay in HEK293 cells - 24 hour (AID 1224886). Note: top concentration of the series differs between compounds; nearly all actives have a fitted effect of over 50% in size. The gist of the method: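 Homogeneous bioluminescent viability format in HEK293 cells (600 cells/well). Following 5 h at 37 C/5% CO2, 23 nL compound was pintooled; the signal was measured repeatedly during 40 h incubation.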
A short description of assay [7]: qHTS RealTime-Glo MT Cell Viability Assay in HEK293 cells - 8 hour (AID 1224887). Note: top concentration of the series differs between compounds; nearly all actives have a fitted effect of over 50% in size. The gist of the method:
as §1

The nature of assay [8]: A CellTox Green Cytotoxicity Assay to monitor cytotoxicity in HEK293 cells - 16 hour (AID 1224888). Note: nearly all actives have a fitted effect of over 35% in size. The essentials:
as §2

A short description of assay [9]: qHTS RealTime-Glo MT Cell Viability Assay in HepG2 cells - 0 hour (AID 1224889). Note: nearly all actives have a fitted effect of over 50% in size. The gist of the method: as §4
A short description of assay [10]: A CellTox Green Cytotoxicity Assay to monitor cytotoxicity in HEK293 cells - 8 hour (AID 1224884). Note: nearly all actives have a fitted effect of over 35% in size. The essentials: as §2

Inconclusive results are not listed. Calls of active or inactive are those of the source. Calls come from the whole dose curve; as a rule, active = well fitted curve in the direction sought with a large enough effect in the repeat runs; inconclusive = weak or mixed curves; inactive = no such curve, though single readings can be large; an effect the other way counts as inactive or inconclusive.

From PubChem BioAssay (Tox21) come the findings set out here.
% is set by controls: 0 for no effect and ±100 for the full control effect.

With `Cc1ccc([N+](=O)[O-])c(N)c1`, the compound was called inactive in [1] and in [5]. The Potency result in assay [2], in assay [3], in [4], in [6], in assay [7] and in [8] was “inactive” throughout. Further, in assay [9], the Potency entry is “inactive”.

For the compound `C=C(C)C(=O)OCCOP(=O)(O)O`, the compound was classed as inactive in assay [1] and in [5]. In addition, the Potency entry in assay [2], in [3], in [4], in [6], in [7] and in [8] was “inactive” each time. In addition, in [9], the Potency result was “inactive”.

Regarding `O=C(CC(=O)C(F)(F)F)c1ccccc1`, the result in assay [1] and in [5] was inactive. Moreover, the Potency entry in assay [2], in assay [3], in [10], in assay [6], in assay [7] and in assay [8] was “inactive” throughout. Moreover, the Potency entry in assay [9] was “inactive”.

For the compound `CCCCC(=O)O[C@]1(C(=O)CO)[C@H](C)C[C@H]2[C@@H]3CCC4=CC(=O)C=C[C@]4(C)[C@@]3(F)[C@@H](O)C[C@@]21C`, the outcome in [1] and in assay [5] was inactive. Further, the Potency result in assay [2], in [3], in assay [10], in [6], in assay [7] and in assay [8] was “inactive” each time.

For `NCCCN1CCN(CCCN)CC1`, the compound was classed as inactive in assay [1] and in [5]. The Potency result in assay [2], in assay [3], in assay [10], in assay [6], in assay [7] and in [8] was “inactive” in each case. Further, in [9], the Potency result was “inactive”.

In the case of `CCCCNc1ccc(C(=O)OCCN(CC)CC)cc1`, the result in [1] and in assay [5] was inactive. In addition, the Potency result in assay [2], in [3], in assay [4], in assay [7], in assay [8] and in assay [9] was “inactive” in each case.

`Cc1onc(-c2ccccc2)c1C(=O)Cl`: the compound was classed as inactive in assay [1] and in assay [5]. Further, the Potency result in assay [2], in assay [3], in [10], in [6], in [7] and in assay [8] was “inactive” in each case. For the same compound, in [9], the Potency result was “inactive”.

`O=C(O)CN(CCN(CC(=O)O)CC(=O)O)CCN(CC(=O)O)CC(=O)O`: the activity change, negative = cytotoxicity in [1] is 6.1% [at 15.8 µM] (inactive); in assay [9], -4.51% [at 15.8 µM] (inactive). In addition, the cytotoxicity increase in assay [2] is 18.1% [at 15.8 µM] (inactive); in assay [4], 22% [at 15.8 µM] (inactive). In addition, the cytotoxicity in [3] is 20.5% [at 15.8 µM] (inactive). Further, in assay [5], the activity change, negative = cytotoxic is -0.409% [at 15.8 µM] (inactive). Moreover, in assay [8], the activity change is 12.4% [at 15.8 µM, stronger effect = higher value] (inactive).

`CCOc1ccc(NS(=O)(=O)c2ccc(N)cc2)nn1`: the outcome in assay [1] and in assay [5] was inactive. Moreover, the Potency result in assay [2], in assay [3], in assay [4], in [10], in [8] and in assay [9] was “inactive” throughout.

Take `COc1ccccc1N1CCN(CCCNc2cc(=O)n(C)c(=O)n2C)CC1`: the compound was called inactive in [1] and in assay [5]. For the same compound, the Potency entry in assay [2], in [3], in [4], in assay [10], in [8] and in assay [9] was “inactive” throughout.

Turning to `CO[C@@]1(NC(=O)CSCC#N)C(=O)N2C(C(=O)O)=C(CSc3nnnn3C)CS[C@@H]21`, the compound was classed as inactive in assay [1] and in assay [5]. Moreover, the Potency result in assay [2], in [3], in assay [4], in assay [6], in [8] and in assay [9] was “inactive” throughout.

As for `CN1CCN(C2=Nc3cc(F)ccc3Cc3ccccc32)CC1`, the compound was called inactive in assay [1] and in assay [5]. The Potency entry in assay [2], in assay [3], in [10], in [6], in assay [7] and in assay [8] was “inactive” throughout. The Potency result in assay [9] is “inactive”.

In the case of `CCCCCCC`, the compound was classed as inactive in assay [1] and in [5]. Further, the Potency entry in assay [2], in [3], in [4], in [6], in assay [7] and in assay [8] was “inactive” in each case. In addition, in assay [9], the Potency entry was “inactive”.

`CC(CNC1CCCCC1)OC(=O)c1ccccc1` (configuration not stated): the compound was classed as inactive in [1] and in [5]. The Potency result in assay [2], in assay [3], in assay [4], in assay [6], in assay [7] and in assay [8] was “inactive” each time. For the same compound, the Potency entry in assay [9] is “inactive”.

In the case of `C=CC(C)(O)CC/C=C(\C)CCC=C(C)C` (configuration not stated), the outcome in assay [1] and in assay [5] was inactive. Also, the Potency is 49 µM (active) in [2] and 21.9 µM (active) in assay [4]. Besides, the Potency entry in assay [3], in assay [6], in assay [7] and in [9] was “inactive” throughout.

With `CCC1(C)NC(=O)NC1=O` (configuration not stated), the result in [1] and in assay [5] was inactive. Besides, the Potency result in [2], in assay [3], in assay [10], in [6], in assay [7] and in assay [8] was “inactive” throughout. The Potency entry in assay [9] is “inactive”.

Consider `Cc1ccc(C)c(N)c1`, for which the compound was called inactive in assay [1] and in assay [5]. For the same compound, the Potency result in assay [2], in [3], in [4], in assay [6], in [7] and in assay [8] was “inactive” in each case. Also, in [9], the Potency result was “inactive”.

For the compound `CCN(CC)CCNC(=O)COc1ccc(Cl)cc1`, the compound was called inactive in assay [1] and in [5]. In addition, the Potency entry in [2], in assay [3], in [10], in assay [6], in assay [7] and in assay [8] was “inactive” in each case. Also, the Potency result in assay [9] was “inactive”.

With `CCCCOc1cc(C(=O)NCCN(CC)CC)c2ccccc2n1`, the compound was classed as inactive in assay [1] and in [5]. Besides, the Potency entry in assay [2], in assay [3], in assay [10], in [8] and in assay [9] was “inactive” each time. In assay [4], the Potency was 23.9 µM (active).

Consider `NCCC(O)(P(=O)(O)O)P(=O)(O)O`, for which the compound was called inactive in assay [1] and in [5]. Further, the Potency entry in assay [2], in assay [3], in assay [4], in assay [6], in [8] and in assay [9] was “inactive” throughout.

For `COC(=O)c1ccc(OC)cc1`, the compound was classed as inactive in assay [1] and in [5]. The Potency result in assay [2], in [3], in assay [4], in [6], in [7] and in assay [8] was “inactive” each time. In addition, in assay [9], the Potency result is “inactive”.

For the compound `FC(F)(F)c1ccccc1`, the call in assay [1] and in assay [5] was inactive. The Potency entry in [2], in assay [3], in assay [4], in assay [6], in assay [8] and in assay [9] was “inactive” in each case.

For the compound `Cc1ccsc1C(=CCCN1CCC[C@@H](C(=O)O)C1)c1sccc1C`, the call in assay [1] and in assay [5] was inactive. Moreover, the Potency entry in assay [2], in assay [4], in [10], in assay [6], in assay [7] and in assay [8] was “inactive” each time. The Potency entry in [9] was “inactive”.

For `N#Cc1ccc(C(c2ccc(C#N)cc2)n2cncn2)cc1`, the result in [1] and in assay [5] was inactive. The Potency result in assay [2], in assay [3], in [10], in [6], in [7] and in [8] was “inactive” each time. In addition, the Potency entry in [9] was “inactive”.

Consider `CCN(CC)CC1CCCCN1CC(=O)N1c2ccccc2C(=O)Nc2cccnc21` (configuration not stated), for which the compound was classed as inactive in assay [1] and in assay [5]. Also, the Potency entry in assay [2], in assay [4], in assay [10], in assay [6], in assay [7] and in assay [8] was “inactive” in each case. In assay [9], the Potency entry was “inactive”.

For the compound `CC(C)C1=CC2=CC[C@@H]3[C@](C)(CCC[C@@]3(C)C(=O)O)[C@H]2CC1`, the compound was called inactive in assay [1] and in assay [5]. Further, the Potency entry in assay [2], in assay [4], in assay [10], in assay [6], in assay [7] and in assay [8] was “inactive” throughout. Further, the Potency result in assay [9] was “inactive”.

In the case of `CCC(=O)O[C@]1(C(=O)SCF)[C@H](C)C[C@H]2[C@@H]3C[C@H](F)C4=CC(=O)C=C[C@]4(C)[C@@]3(F)[C@@H](O)C[C@@]21C`, the result in assay [1] and in [5] was inactive. Besides, the Potency result in [2], in assay [3], in assay [10], in [6], in assay [7] and in [8] was “inactive” throughout. Also, in [9], the Potency result was “inactive”.
